What all share (parameters): species or system human, MV4-11 + K-562 + COLO205 + SK-N-BE2 + OVCAR-8
One experiment has as its system AURKB. Particulars: read-out: apparent Kd, compound concentrations: 100 nM and 1000 nM (sheet 'Samples'), n = 1.
A further experiment has as its system FECH. The conditions noted are these: read-out: apparent Kd; compound concentrations: 100 nM and 1000 nM (sheet 'Samples'), CATDS: 9.1141958763267306E-2; n = 1.
The subject of another experiment is FRK. The conditions noted are these: read-out: apparent Kd; compound concentrations: 100 nM and 1000 nM (sheet 'Samples'), CATDS: 0.20541048122338901; n = 1.
Another experiment has as its system HCK. The conditions noted are these: read-out: apparent Kd; compound concentrations: 100 nM and 1000 nM (sheet 'Samples'), CATDS: 0.153376634791901; n = 1.
Another experiment relates to LCK. Particulars: read-out: apparent Kd; compound concentrations: 100 nM and 1000 nM (sheet 'Samples'), CATDS: 0.126638477949608; n = 1.
Another experiment concerns LYN. The conditions noted are these: read-out: apparent Kd; compound concentrations: 100 nM and 1000 nM (sheet 'Samples'), CATDS: 0.11348132537540701; n = 1.
For the next experiment, the system named is MAP2K5. The conditions noted are these: read-out: apparent Kd; compound concentrations: 100 nM and 1000 nM (sheet 'Samples'), CATDS: 9.4476183920835705E-2; n = 1.
Another experiment deals with TNK2. The conditions noted are these: read-out: apparent Kd; compound concentrations: 100 nM and 1000 nM (sheet 'Samples'), CATDS: 0.38594497215225099; n = 1.
The test system of a further experiment is BUB1. Particulars: read-out: apparent Kd, n = 1.
The subject of a further experiment is MAPK14. The conditions noted are these: read-out: apparent Kd; compound concentrations:100 nM and 1000 nM (sheet 'Samples'); n = 1.
For another experiment, the system named is AURKA. Particulars: read-out: apparent Kd; compound concentrations: 100 nM and 1000 nM (sheet 'Samples'), CATDS: 4.2728158523190798E-2; n = 1.
A further experiment deals with CSNK1D. The conditions noted are these: read-out: apparent Kd; compound concentrations: 100 nM and 1000 nM (sheet 'Samples'), CATDS: 5.89125677268394E-2; n = 1.
The subject of a further experiment is CSNK1E. The conditions noted are these: read-out: apparent Kd; compound concentrations: 100 nM and 1000 nM (sheet 'Samples'), CATDS: 4.0450014161249097E-2; n = 1.
In the next experiment the test system is DDR1. The conditions noted are these: read-out: apparent Kd; compound concentrations: 100 nM and 1000 nM (sheet 'Samples'), CATDS: 6.5674707070784599E-2; n = 1.
For a further experiment, the system named is DDR2. The conditions noted are these: read-out: apparent Kd; compound concentrations: 100 nM and 1000 nM (sheet 'Samples'), CATDS: 3.7339921381228602E-2; n = 1.
The test system of the next experiment is EPHB6. Particulars: read-out: apparent Kd; compound concentrations: 100 nM and 1000 nM (sheet 'Samples'), CATDS: 3.6673450698806898E-2; n = 1.
Another experiment concerns FLT3. Particulars: read-out: apparent Kd; compound concentrations: 100 nM and 1000 nM (sheet 'Samples'), CATDS: 0.27087793421716799; n = 1.
Another experiment has as its system FLT4. Particulars: read-out: apparent Kd; compound concentrations: 100 nM and 1000 nM (sheet 'Samples'), CATDS: 4.30316479834668E-2; n = 1.
The next experiment relates to GAK. The conditions noted are these: read-out: apparent Kd; compound concentrations: 100 nM and 1000 nM (sheet 'Samples'), CATDS: 7.8479207153445404E-2; n = 1.
The next experiment deals with LIMK2. Particulars: read-out: apparent Kd; compound concentrations: 100 nM and 1000 nM (sheet 'Samples'), CATDS: 3.6080783188173302E-2; n = 1.
Another experiment relates to NQO2. Particulars: read-out: apparent Kd; compound concentrations: 100 nM and 1000 nM (sheet 'Samples'), CATDS: 0.178299559019577; n = 1.
A further experiment has as its system PDGFRB. Particulars: read-out: apparent Kd; compound concentrations: 100 nM and 1000 nM (sheet 'Samples'), CATDS: 5.3358090976632598E-2; n = 1.
The test system of another experiment is RET. The conditions noted are these: read-out: apparent Kd, n = 1.
The subject of a further experiment is RIPK2. The conditions noted are these: read-out: apparent Kd; compound concentrations: 100 nM and 1000 nM (sheet 'Samples'), CATDS: 3.9651452900350902E-2; n = 1.
The test system of another experiment is RIPK3. The conditions noted are these: read-out: apparent Kd; compound concentrations: 100 nM and 1000 nM (sheet 'Samples'), CATDS: 3.2567224991893698E-2; n = 1.
The next experiment deals with SIK2. Particulars: read-out: apparent Kd; compound concentrations: 100 nM and 1000 nM (sheet 'Samples'), CATDS: 4.1786415024185397E-2; n = 1.
Another experiment relates to TGFBR1. Particulars: read-out: apparent Kd; compound concentrations: 100 nM and 1000 nM (sheet 'Samples'), CATDS: 3.3015845196466199E-2; n = 1.
For a further experiment, the system named is TGFBR2. The conditions noted are these: read-out: apparent Kd; compound concentrations: 100 nM and 1000 nM (sheet 'Samples'), CATDS: 3.2296969977490597E-2; n = 1.
For the next experiment, the system named is TNK1. The conditions noted are these: read-out: apparent Kd; compound concentrations: 100 nM and 1000 nM (sheet 'Samples'), CATDS: 4.85220574572469E-2; n = 1.
The subject of another experiment is AXL. The conditions noted are these: read-out: apparent Kd; compound concentrations:100 nM and 1000 nM (sheet 'Samples'); n = 1.
In another experiment the test system is ERBB3. The conditions noted are these: read-out: apparent Kd; compound concentrations:100 nM and 1000 nM (sheet 'Samples'); n = 1.
The subject of a further experiment is MAP3K1. The conditions noted are these: read-out: apparent Kd; compound concentrations:100 nM and 1000 nM (sheet 'Samples'); n = 1.
In another experiment the test system is ZAK. Particulars: read-out: apparent Kd; compound concentrations:100 nM and 1000 nM (sheet 'Samples'); n = 1.
The test system of the next experiment is IKBKE. The conditions noted are these: read-out: apparent Kd; compound concentrations:100 nM and 1000 nM (sheet 'Samples'); n = 1.
The subject of the next experiment is PIK3C3. Particulars: read-out: apparent Kd; compound concentrations:100 nM and 1000 nM (sheet 'Samples'); n = 1.
The test system of the next experiment is TBK1. Particulars: read-out: apparent Kd; compound concentrations:100 nM and 1000 nM (sheet 'Samples'); n = 1.
[1] abbreviates: compound concentrations:100 nM and 1000 nM (sheet 'Samples').

Where two headings read alike, the source gives them in different places.

In the case of `Cc1ccc(C(=O)Nc2ccc(Nc3ccnc4cc(-c5nccs5)ccc34)cc2O)cc1.Cl` [GW494702A], the potency estimated from few doses was 1430 nM in the experiment with AURKB (CATDS: 8.5065344981926597E-2); 1090 nM in the experiment on FECH; 152 nM in the experiment on FRK; 267 nM with HCK; 412 nM with LCK; 547 nM with LYN. Also, the potency estimated from few doses in the experiment on MAP2K5 was 956 nM; with TNK2, 55.9 nM.

Regarding `Cl.Oc1cccc(-c2nc(-c3ccccc3)[nH]c2-c2ccncc2)c1` [SB-610251-B], the potency estimated from few doses in the experiment on BUB1 (setting [1]) was 2530 nM; with MAPK14 it was 1570 nM.

Take `CCCCc1nn2ncccc2c1-c1ccnc(Nc2ccc(N3CCN(C)CC3)cc2)n1` [GW684941X]: the potency estimated from few doses with AURKA was 853 nM; in the experiment on AURKB (CATDS: 4.3580096723042298E-2) it was 809 nM; with BUB1 (compound concentrations: 100 nM and 1000 nM (sheet 'Samples'), CATDS: 4.7022132934679002E-2) it was 667 nM; with CSNK1D it was 400 nM; with CSNK1E, 993 nM; in the experiment with DDR1 it was 320 nM. Moreover, the potency estimated from few doses in the experiment on DDR2 is 1270 nM; in the experiment on EPHB6 it was 1340 nM; in the experiment on FLT3, 32.5 nM; in the experiment with FLT4, 837 nM; with GAK, 227 nM; with LIMK2, 1420 nM. For the same molecule, the potency estimated from few doses in the experiment with NQO2 was 58.6 nM; in the experiment on PDGFRB it was 496 nM; in the experiment with RET (compound concentrations: 100 nM and 1000 nM (sheet 'Samples'), CATDS: 0.111645797001171), 122 nM; with RIPK2, 1050 nM; with RIPK3, 2080 nM; in the experiment on SIK2, 906 nM. Also, the potency estimated from few doses is 1970 nM in the experiment with TGFBR1, 2150 nM with TGFBR2 and 618 nM with TNK1.

As to `Cl.O=C(Nc1ccc(Oc2ccc3[nH]c(NC(=O)c4ccco4)nc3c2)cc1)Nc1cc(C(F)(F)F)ccc1F` [GW683134A_KCGS], the potency estimated from few doses is 1640 nM in the experiment with AXL; 1130 nM in the experiment with ERBB3; 2000 nM with MAP3K1; 498 nM in the experiment with RET (setting [1]); 2150 nM in the experiment with ZAK.

As for `CC(C)(C)OC(=O)NC1CCCN(c2cc(-c3ccc4c(N)n[nH]c4c3)nc(N)n2)C1` (stereo not shown) [GSK2286096A], the potency estimated from few doses in the experiment with AURKB (CATDS: 0.30892280218859702) is 105 nM; in the experiment on IKBKE, 78.7 nM; in the experiment with PIK3C3 it was 978 nM; in the experiment on TBK1, 129 nM.

Source of the values: paper PMC11062922 (Nature Chemical Biology, 2023).
